This note sets out measurements from PubChem BioAssay (NCI).

The panel holds about 83,000 compounds, 20% with a hit somewhere; the sample as a whole holds those more often.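 Assay: single dose, 48 h. Readout: percent growth (0 = no net growth; negative = cell death). Active: <10.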 Unmarked numbers belong to inactive results. The source made the active and inactive calls.

Test systems include NCI-H23 lung; NCI-H226 lung; NCI-H322M lung; HOP-62 NSCLC; NCI-H460 lung; A549/ATCC NSCLC; 786-0 renal; COLO 205 colon; DU-145 prostate; K-562 leukemia; MALME-3M melanoma; MDA-MB-231 breast; RXF 393 renal; SF-268 CNS; SF-295 CNS; SF-539 CNS; M14 melanoma.
Common to all, as to assay: NCI-60 one-dose screen, 48 h (100 = growth as untreated, 0 = no growth, -100 = all killed)
A further assay has as its system HOP-92 NSCLC. The settings on record: 10 µM unless noted.
A further assay has as its system NCI-H522 lung. Particulars: 10 µM unless noted.
The subject of the next assay is UACC-257 melanoma. Particulars: 10 µM unless noted.

Consider `O=[N+]([O-])c1ccc(N=Nc2ccc(O)cc2O)cc1`, for which the growth in the assay with NCI-H23 lung (10 µM unless noted) is 55.1%; with NCI-H226 lung (10 µM unless noted) it was 60.6%; with NCI-H322M lung (10 µM unless noted), 84.8%; in the assay with HOP-62 NSCLC (10 µM unless noted) it was 93.6%; with NCI-H460 lung (10 µM unless noted), 66%; in the assay with HOP-92 NSCLC, -18.1% (active). Also, the growth with NCI-H522 lung was 19.5%; in the assay on A549/ATCC NSCLC (10 µM unless noted), 62.6%; in the assay on 786-0 renal (10 µM unless noted), 51.3%; in the assay with COLO 205 colon (10 µM unless noted) it was 41.4%; with DU-145 prostate (10 µM unless noted) it was 83.2%; with K-562 leukemia (10 µM unless noted), 20.6%. Besides, the growth was 72.5% in the assay on MALME-3M melanoma (10 µM unless noted); 47.4% in the assay with MDA-MB-231 breast (10 µM unless noted); 20.6% in the assay on RXF 393 renal (10 µM unless noted); 78% in the assay with SF-268 CNS (10 µM unless noted); 50.6% in the assay with SF-295 CNS (10 µM unless noted); 37.7% with SF-539 CNS (10 µM unless noted). In addition, the growth in the assay on UACC-257 melanoma was 43.7%; in the assay with M14 melanoma (10 µM unless noted) it was 51.3%.

As for `O=C(/C=C\c1ccccc1)N1c2ccccc2CC1c1c[nH]c2ccccc12` (configuration not stated), the growth with NCI-H23 lung (10 µM unless noted) is 59.5%; in the assay with NCI-H226 lung (10 µM unless noted) it was 67.3%; in the assay with NCI-H322M lung (10 µM unless noted), 76.9%; with HOP-62 NSCLC (10 µM unless noted), 57.1%; in the assay with NCI-H460 lung (10 µM unless noted) it was 70.1%; in the assay on HOP-92 NSCLC it was 47.5%. In addition, the growth with NCI-H522 lung was 30.2%; in the assay with A549/ATCC NSCLC (10 µM unless noted) it was 64.5%; with 786-0 renal (10 µM unless noted), 77.7%; with COLO 205 colon (10 µM unless noted) it was 56.6%; in the assay on DU-145 prostate (10 µM unless noted), 89.7%; in the assay on K-562 leukemia (10 µM unless noted), 65.9%. Further, the growth in the assay on MALME-3M melanoma (10 µM unless noted) was 85.4%; in the assay with MDA-MB-231 breast (10 µM unless noted) it was 60.8%; in the assay with RXF 393 renal (10 µM unless noted), 93.4%; in the assay on SF-268 CNS (10 µM unless noted) it was 75.2%; with SF-295 CNS (10 µM unless noted), 68.7%; in the assay on SF-539 CNS (10 µM unless noted) it was 95.1%. Besides, the growth with UACC-257 melanoma was 88.8%; with M14 melanoma (10 µM unless noted), 71.6%.

Take `CC(C)(C)c1ccc(O)c(C2CCCCC2)c1`: the growth is 98% in the assay with NCI-H23 lung (10 µM unless noted); 104% in the assay on NCI-H226 lung (10 µM unless noted); 105% in the assay on NCI-H322M lung (10 µM unless noted); 107% in the assay with HOP-62 NSCLC (10 µM unless noted); 107% in the assay with NCI-H460 lung (10 µM unless noted); 96.6% in the assay with HOP-92 NSCLC. Moreover, the growth with NCI-H522 lung is 83.6%; with A549/ATCC NSCLC (10 µM unless noted), 95.9%; in the assay on 786-0 renal (10 µM unless noted) it was 99.8%; with COLO 205 colon (10 µM unless noted), 103%; with DU-145 prostate (10 µM unless noted), 102%; in the assay with K-562 leukemia (10 µM unless noted), 89.8%. Further, the growth is 115% in the assay on MALME-3M melanoma (10 µM unless noted); 106% with MDA-MB-231 breast (10 µM unless noted); 90.9% in the assay with RXF 393 renal (10 µM unless noted); 99.4% with SF-268 CNS (10 µM unless noted); 130% in the assay with SF-295 CNS (10 µM unless noted); 121% in the assay on SF-539 CNS (10 µM unless noted). Further, the growth with UACC-257 melanoma is 86.6%; in the assay on M14 melanoma (10 µM unless noted), 122%.

Consider `O=C1c2ccccc2C(=O)c2sc(Nc3cccc(Cl)c3)nc21`, for which the growth is -51.4% (active) with NCI-H23 lung (10 µM unless noted); -44.3% (active) with NCI-H226 lung (10 µM unless noted); 64.5% in the assay on NCI-H322M lung (10 µM unless noted); -77.3% (active) in the assay on HOP-62 NSCLC (10 µM unless noted); 72.1% with NCI-H460 lung (10 µM unless noted); 65.2% in the assay with HOP-92 NSCLC. In addition, the growth is -32% (active) with NCI-H522 lung; 30.7% in the assay with A549/ATCC NSCLC (10 µM unless noted); 8.79% (active) in the assay with 786-0 renal (10 µM unless noted); 84.7% in the assay on COLO 205 colon (10 µM unless noted); -93.9% (active) in the assay with DU-145 prostate (10 µM unless noted); 6.87% (active) in the assay with K-562 leukemia (10 µM unless noted). The growth in the assay with MALME-3M melanoma (10 µM unless noted) is -89.9% (active); in the assay with MDA-MB-231 breast (10 µM unless noted) it was -8.62% (active); with RXF 393 renal (10 µM unless noted), -11.5% (active); with SF-268 CNS (10 µM unless noted), -7.47% (active); in the assay on SF-295 CNS (10 µM unless noted) it was 66.2%; with SF-539 CNS (10 µM unless noted) it was -91.5% (active). Further, the results for the growth in the assay with UACC-257 melanoma and in the assay on M14 melanoma (10 µM unless noted) were -74.9% (active) and -89.1% (active), respectively.

As for `c1ccc2c(c1)Nc1cc3ccccc3cc1N2`, the growth in the assay on NCI-H23 lung (10 µM unless noted) is 30.3%; in the assay with NCI-H226 lung (10 µM unless noted), 80.5%; with NCI-H322M lung (10 µM unless noted) it was 48.5%; with HOP-62 NSCLC (10 µM unless noted), 41.4%; in the assay on NCI-H460 lung (10 µM unless noted), 51.7%; in the assay on HOP-92 NSCLC it was 85%. Also, the growth in the assay on NCI-H522 lung was -14.7% (active); in the assay with A549/ATCC NSCLC (10 µM unless noted), 41.5%; in the assay on 786-0 renal (10 µM unless noted), 66.6%; with COLO 205 colon (10 µM unless noted), -43.7% (active); in the assay with DU-145 prostate (10 µM unless noted) it was 60.9%; in the assay with K-562 leukemia (10 µM unless noted), 20.9%. Also, the growth with MALME-3M melanoma (10 µM unless noted) was 28.4%; with MDA-MB-231 breast (10 µM unless noted) it was 33.1%; with RXF 393 renal (10 µM unless noted), 63.3%; with SF-268 CNS (10 µM unless noted), 66.2%; with SF-295 CNS (10 µM unless noted), 46.2%; in the assay with SF-539 CNS (10 µM unless noted), 39.1%. In addition, the growth is 37.4% in the assay with UACC-257 melanoma and 23.9% in the assay with M14 melanoma (10 µM unless noted).

On to `CN(C)C(=O)c1ccc(SC(=S)NCc2ccccc2)cc1`, for which the growth is 109% in the assay on NCI-H23 lung (10 µM); 5.21% (active) with NCI-H23 lung (100 µM); 112% in the assay on NCI-H226 lung (10 µM); 102% with NCI-H226 lung (100 µM); 110% in the assay on NCI-H322M lung (10 µM); 58.2% in the assay with NCI-H322M lung (100 µM). The growth with HOP-62 NSCLC (10 µM) was 107%; in the assay with HOP-62 NSCLC (100 µM), 46.5%; in the assay with NCI-H460 lung (10 µM), 105%; in the assay on NCI-H460 lung (100 µM) it was 8.96% (active); in the assay with HOP-92 NSCLC, -10.3% [100 µM] (active); with NCI-H522 lung it was -48.7% [100 µM] (active). Besides, the growth with A549/ATCC NSCLC (10 µM) was 105%; with A549/ATCC NSCLC (100 µM) it was 34.4%; with 786-0 renal (10 µM), 109%; in the assay on 786-0 renal (100 µM), -17.6% (active); in the assay with COLO 205 colon (10 µM), 101%; in the assay on COLO 205 colon (100 µM), -11.4% (active). Further, the growth in the assay with DU-145 prostate (10 µM) is 111%; in the assay with DU-145 prostate (100 µM), 10.1%; with K-562 leukemia (10 µM) it was 82.6%; in the assay on K-562 leukemia (100 µM), 3.9% (active); in the assay with MALME-3M melanoma (10 µM) it was 108%; with MALME-3M melanoma (100 µM), -12.7% (active). Further, the growth in the assay on MDA-MB-231 breast (10 µM) is 109%; with MDA-MB-231 breast (100 µM), 13.3%; in the assay on RXF 393 renal (10 µM), 108%; in the assay with RXF 393 renal (100 µM) it was -72.4% (active); with SF-268 CNS (10 µM), 124%; in the assay with SF-268 CNS (100 µM), 50.2%. Moreover, the growth is 119% in the assay on SF-295 CNS (10 µM); 26.3% in the assay on SF-295 CNS (100 µM); 102% with SF-539 CNS (10 µM); -62.3% (active) with SF-539 CNS (100 µM); 18.4% [100 µM] with UACC-257 melanoma; 103% in the assay with M14 melanoma (10 µM). In the assay on M14 melanoma (100 µM), the growth was -42% (active).
